# Measured values from PMC7862700, “An all-to-all approach to the identification of sequence-specific readers for epigenetic DNA modifications on cytosine”.
# Experiments:
# Test in all cases: DAPPL (digital affinity profiling via proximity ligation, sequencing); 10 mM Tris-HCl pH 7.5, 50 mM NaCl, 1 mM DTT, 4% glycerol, room temperature, 30 min; GST-TFs on glutathione beads, 16-mer random dsDNA library, 0.1% formaldehyde crosslink after washing; high values mean tight binding
# FLI1 = target: T1, FLI1 (Homo sapiens, UniProt Q01543 1-452); settings: protein: recombinant; tags: N-terminal GST; dsDNA, one strand shown
# T1 sequence: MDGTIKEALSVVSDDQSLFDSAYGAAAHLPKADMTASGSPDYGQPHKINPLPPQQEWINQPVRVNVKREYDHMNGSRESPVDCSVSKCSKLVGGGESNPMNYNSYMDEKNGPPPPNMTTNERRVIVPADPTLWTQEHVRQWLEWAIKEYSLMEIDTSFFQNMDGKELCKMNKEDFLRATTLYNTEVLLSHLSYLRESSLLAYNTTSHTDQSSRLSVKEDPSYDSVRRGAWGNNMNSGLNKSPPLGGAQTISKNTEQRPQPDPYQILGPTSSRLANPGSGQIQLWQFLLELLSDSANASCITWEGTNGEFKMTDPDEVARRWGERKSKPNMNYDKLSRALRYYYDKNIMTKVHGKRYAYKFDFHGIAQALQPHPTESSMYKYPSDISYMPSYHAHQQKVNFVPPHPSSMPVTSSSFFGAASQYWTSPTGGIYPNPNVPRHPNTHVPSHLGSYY
# Method in brief: (§1)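 A tag-only sample was pooled with DNA-barcoded human transcription factors that had been expressed in yeast as GST fusions and captured on glutathione beads. The pools were incubated for 30 min at room temperature with 200 nmole of a random double-stranded 16-mer DNA library in Tris/NaCl/DTT/glycerol buffer, then washed, crosslinked with 0.1% formaldehyde, proximity-ligated (BsaI/T4 ligase, 1 h, 37 °C), PCR-amplified and sequenced on an Illumina NextSeq500. Binding signal is each hexamer's read frequency for a factor divided by its frequency for the tag-only sample.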
# ELK1 = target: T2, ELK1 (Homo sapiens, UniProt P19419 1-428); settings: protein: recombinant; tags: N-terminal GST; dsDNA, one strand shown
# T2 sequence: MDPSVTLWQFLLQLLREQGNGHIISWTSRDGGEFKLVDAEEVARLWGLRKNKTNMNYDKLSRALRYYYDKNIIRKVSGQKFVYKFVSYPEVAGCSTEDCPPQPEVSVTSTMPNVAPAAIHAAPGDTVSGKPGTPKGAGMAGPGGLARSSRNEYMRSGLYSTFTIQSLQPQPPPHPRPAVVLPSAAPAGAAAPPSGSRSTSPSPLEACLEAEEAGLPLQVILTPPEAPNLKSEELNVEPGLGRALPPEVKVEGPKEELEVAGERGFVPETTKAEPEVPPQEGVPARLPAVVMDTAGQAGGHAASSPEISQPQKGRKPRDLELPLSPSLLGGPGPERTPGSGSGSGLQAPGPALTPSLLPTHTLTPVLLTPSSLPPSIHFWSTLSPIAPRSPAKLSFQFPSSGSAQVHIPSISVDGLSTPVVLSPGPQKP
# Method in brief: as §1
# GABPA = target: T3, GABPA (Homo sapiens, UniProt Q06546 1-454); settings: protein: recombinant; tags: N-terminal GST; dsDNA, one strand shown
# T3 sequence: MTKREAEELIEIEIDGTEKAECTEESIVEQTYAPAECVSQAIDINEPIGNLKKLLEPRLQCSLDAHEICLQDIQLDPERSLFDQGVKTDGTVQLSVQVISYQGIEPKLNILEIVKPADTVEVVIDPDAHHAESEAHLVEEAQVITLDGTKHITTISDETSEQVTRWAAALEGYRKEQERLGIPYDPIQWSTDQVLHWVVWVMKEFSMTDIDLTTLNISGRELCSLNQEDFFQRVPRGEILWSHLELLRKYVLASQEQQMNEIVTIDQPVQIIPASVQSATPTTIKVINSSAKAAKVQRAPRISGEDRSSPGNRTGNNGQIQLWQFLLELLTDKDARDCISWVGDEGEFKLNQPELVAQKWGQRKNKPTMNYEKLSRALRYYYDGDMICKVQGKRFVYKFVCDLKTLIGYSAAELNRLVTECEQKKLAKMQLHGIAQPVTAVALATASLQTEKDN
# Method in brief: as §1
# ERG = target: T4, ERG (Homo sapiens, UniProt P11308 1-479); settings: protein: recombinant; tags: N-terminal GST; dsDNA, one strand shown
# T4 sequence: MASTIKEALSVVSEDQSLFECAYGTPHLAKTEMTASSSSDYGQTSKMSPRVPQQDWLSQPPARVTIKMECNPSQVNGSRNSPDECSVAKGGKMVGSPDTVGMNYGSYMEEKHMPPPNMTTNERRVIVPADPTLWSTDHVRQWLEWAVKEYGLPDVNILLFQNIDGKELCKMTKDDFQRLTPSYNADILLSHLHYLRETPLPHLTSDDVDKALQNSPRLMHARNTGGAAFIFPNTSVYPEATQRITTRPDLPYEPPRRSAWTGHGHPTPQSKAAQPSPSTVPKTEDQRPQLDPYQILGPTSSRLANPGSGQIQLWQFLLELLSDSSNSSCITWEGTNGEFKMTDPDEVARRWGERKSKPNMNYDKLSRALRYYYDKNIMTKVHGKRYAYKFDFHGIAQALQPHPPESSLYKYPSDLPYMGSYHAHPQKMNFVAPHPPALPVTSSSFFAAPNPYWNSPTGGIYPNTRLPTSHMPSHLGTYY
# Method in brief: as §1
# ELF1 = ELF1 (Homo sapiens, UniProt P32519 1-619); settings: protein: recombinant; tags: N-terminal GST; dsDNA, one strand shown
# Method in brief: as §1
# SPI1 = SPI1 (Homo sapiens, UniProt P17947 1-270); settings: protein: recombinant; tags: N-terminal GST; dsDNA, one strand shown
# Method in brief: as §1
# SPIB = SPIB (Homo sapiens, UniProt Q01892 1-262); settings: protein: recombinant; tags: N-terminal GST; dsDNA, one strand shown
# Method in brief: as §1
# FEV = target: T5, FEV (Homo sapiens, UniProt Q99581 1-238); settings: protein: recombinant; tags: N-terminal GST; dsDNA, one strand shown
# T5 sequence: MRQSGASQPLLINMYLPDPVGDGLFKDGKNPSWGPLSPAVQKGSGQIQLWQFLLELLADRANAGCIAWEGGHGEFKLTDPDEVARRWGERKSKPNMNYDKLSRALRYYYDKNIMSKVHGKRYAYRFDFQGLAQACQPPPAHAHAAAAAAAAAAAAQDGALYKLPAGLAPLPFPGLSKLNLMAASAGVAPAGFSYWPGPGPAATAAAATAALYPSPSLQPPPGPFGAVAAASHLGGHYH
# Method in brief: as §1
# ETV5 = ETV5 (Homo sapiens, UniProt P41161 1-510); settings: protein: recombinant; tags: N-terminal GST; dsDNA, one strand shown
# Method in brief: as §1
# HSF1 = HSF1 (Homo sapiens, UniProt Q00613 1-529); settings: protein: recombinant; tags: N-terminal GST; chain copies: 3; dsDNA, one strand shown
# Method in brief: as §1
# ELF4 = ELF4 (Homo sapiens, UniProt Q99607 1-663); settings: protein: recombinant; tags: N-terminal GST; dsDNA, one strand shown
# Method in brief: as §1
# ELF3 = target: T6, ELF3 (Homo sapiens, UniProt P78545 1-371); settings: protein: recombinant; tags: N-terminal GST; dsDNA, one strand shown
# T6 sequence: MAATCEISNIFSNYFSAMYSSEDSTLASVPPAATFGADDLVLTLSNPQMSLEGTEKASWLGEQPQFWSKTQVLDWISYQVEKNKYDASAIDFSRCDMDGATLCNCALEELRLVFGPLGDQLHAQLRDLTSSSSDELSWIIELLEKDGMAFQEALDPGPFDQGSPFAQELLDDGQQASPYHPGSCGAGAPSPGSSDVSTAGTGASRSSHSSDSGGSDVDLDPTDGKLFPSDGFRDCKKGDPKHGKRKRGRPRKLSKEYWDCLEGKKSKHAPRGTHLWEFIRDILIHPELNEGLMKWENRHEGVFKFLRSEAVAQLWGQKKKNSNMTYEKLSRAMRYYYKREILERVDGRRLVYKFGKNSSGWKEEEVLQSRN
# Method in brief: as §1
# ETV1 = ETV1 (Homo sapiens, UniProt P50549 1-477); settings: protein: recombinant; tags: N-terminal GST; dsDNA, one strand shown
# Method in brief: as §1
# EHF = target: T7, EHF (Homo sapiens, UniProt Q9NZC4 1-300); settings: protein: recombinant; tags: N-terminal GST; dsDNA, one strand shown
# T7 sequence: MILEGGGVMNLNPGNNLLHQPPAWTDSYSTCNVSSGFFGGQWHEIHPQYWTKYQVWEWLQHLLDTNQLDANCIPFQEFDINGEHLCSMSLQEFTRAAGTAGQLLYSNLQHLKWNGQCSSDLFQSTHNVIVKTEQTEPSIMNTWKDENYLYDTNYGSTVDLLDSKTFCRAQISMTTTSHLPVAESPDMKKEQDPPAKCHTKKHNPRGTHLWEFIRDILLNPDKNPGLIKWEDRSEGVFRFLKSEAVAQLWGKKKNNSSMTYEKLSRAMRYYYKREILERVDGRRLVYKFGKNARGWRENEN
# Method in brief: as §1
# ELK3 = target: T8, ELK3 (Homo sapiens, UniProt P41970 1-407); settings: protein: recombinant; tags: N-terminal GST; dsDNA, one strand shown
# T8 sequence: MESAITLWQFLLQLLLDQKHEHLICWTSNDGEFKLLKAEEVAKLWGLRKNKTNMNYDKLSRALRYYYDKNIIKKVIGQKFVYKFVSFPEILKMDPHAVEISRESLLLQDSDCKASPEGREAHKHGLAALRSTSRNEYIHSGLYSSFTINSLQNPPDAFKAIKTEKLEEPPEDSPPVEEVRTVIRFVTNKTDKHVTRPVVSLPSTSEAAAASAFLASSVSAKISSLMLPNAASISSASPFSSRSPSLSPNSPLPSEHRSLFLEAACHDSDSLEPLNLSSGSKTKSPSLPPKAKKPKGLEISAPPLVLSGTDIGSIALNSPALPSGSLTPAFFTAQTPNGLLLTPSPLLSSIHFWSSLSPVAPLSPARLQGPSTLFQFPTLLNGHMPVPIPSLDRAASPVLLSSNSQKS
# Method in brief: as §1
# ELF4, sequence (Q99607 whole entry): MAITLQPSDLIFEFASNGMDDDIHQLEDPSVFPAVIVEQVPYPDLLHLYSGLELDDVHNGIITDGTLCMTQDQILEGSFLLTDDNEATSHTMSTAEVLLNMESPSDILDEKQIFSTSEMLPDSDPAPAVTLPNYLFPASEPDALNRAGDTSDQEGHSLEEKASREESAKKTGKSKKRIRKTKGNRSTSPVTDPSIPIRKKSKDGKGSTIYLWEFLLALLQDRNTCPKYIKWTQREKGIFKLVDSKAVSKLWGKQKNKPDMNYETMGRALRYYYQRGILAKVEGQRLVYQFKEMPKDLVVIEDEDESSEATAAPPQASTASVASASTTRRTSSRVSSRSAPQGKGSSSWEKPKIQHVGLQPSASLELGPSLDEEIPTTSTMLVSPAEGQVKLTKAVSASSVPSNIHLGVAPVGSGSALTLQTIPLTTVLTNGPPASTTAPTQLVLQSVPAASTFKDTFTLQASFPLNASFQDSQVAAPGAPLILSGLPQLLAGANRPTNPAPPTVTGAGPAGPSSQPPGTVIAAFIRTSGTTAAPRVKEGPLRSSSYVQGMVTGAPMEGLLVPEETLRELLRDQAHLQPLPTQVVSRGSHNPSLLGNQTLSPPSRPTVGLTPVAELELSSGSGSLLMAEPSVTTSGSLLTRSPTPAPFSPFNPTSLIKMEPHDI
# HSF1, sequence (Q00613 whole entry): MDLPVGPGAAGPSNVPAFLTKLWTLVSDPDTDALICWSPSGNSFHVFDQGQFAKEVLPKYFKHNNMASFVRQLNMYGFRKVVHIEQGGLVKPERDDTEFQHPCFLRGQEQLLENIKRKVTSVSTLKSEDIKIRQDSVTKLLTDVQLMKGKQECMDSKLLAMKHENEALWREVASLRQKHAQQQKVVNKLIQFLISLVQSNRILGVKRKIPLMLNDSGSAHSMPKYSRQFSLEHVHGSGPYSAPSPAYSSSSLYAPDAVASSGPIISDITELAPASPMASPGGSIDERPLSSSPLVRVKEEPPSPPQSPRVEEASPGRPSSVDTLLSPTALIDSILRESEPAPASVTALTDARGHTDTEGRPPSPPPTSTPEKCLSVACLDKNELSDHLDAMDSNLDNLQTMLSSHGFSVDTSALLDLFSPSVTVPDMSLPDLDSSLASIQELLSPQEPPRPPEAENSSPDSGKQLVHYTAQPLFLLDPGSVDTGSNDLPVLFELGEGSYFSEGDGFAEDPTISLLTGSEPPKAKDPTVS
# ETV1, sequence (P50549 whole entry): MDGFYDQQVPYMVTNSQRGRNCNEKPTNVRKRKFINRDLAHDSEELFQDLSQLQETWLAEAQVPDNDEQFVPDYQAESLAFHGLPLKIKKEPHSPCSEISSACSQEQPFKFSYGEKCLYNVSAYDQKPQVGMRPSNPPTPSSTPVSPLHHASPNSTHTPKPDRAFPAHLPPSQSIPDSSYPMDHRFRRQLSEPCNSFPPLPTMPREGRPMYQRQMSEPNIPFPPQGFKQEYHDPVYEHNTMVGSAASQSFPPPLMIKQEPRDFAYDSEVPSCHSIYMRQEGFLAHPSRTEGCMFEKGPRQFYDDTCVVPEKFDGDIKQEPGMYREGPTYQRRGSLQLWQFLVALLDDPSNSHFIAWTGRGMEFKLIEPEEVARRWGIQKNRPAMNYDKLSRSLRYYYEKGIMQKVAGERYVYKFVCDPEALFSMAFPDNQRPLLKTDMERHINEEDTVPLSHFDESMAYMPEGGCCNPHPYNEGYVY
# SPIB, sequence (Q01892 whole entry): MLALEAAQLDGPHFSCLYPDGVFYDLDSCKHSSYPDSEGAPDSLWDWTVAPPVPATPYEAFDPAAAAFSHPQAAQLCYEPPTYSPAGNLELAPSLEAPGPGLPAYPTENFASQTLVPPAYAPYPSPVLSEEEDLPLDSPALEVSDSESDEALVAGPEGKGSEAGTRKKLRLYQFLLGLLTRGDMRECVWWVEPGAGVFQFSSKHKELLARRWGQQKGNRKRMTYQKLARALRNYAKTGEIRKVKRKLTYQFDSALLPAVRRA
# ELF1, sequence (P32519 whole entry): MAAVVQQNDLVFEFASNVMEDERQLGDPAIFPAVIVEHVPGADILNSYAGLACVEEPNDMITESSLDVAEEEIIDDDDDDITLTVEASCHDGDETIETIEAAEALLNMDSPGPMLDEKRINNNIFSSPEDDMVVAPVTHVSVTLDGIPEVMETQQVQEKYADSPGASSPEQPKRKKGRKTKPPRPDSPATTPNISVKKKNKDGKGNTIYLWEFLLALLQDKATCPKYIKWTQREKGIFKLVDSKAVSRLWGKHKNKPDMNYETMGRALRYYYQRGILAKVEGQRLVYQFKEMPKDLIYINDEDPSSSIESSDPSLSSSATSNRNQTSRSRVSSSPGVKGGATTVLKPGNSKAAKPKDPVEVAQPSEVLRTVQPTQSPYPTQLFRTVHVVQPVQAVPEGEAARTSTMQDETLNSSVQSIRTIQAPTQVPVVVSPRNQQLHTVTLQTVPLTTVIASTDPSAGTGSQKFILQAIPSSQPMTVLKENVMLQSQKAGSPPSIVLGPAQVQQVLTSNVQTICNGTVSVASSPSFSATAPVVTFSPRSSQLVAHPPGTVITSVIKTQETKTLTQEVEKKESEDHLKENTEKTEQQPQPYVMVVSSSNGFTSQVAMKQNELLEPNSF
# ETV5, sequence (P41161 whole entry): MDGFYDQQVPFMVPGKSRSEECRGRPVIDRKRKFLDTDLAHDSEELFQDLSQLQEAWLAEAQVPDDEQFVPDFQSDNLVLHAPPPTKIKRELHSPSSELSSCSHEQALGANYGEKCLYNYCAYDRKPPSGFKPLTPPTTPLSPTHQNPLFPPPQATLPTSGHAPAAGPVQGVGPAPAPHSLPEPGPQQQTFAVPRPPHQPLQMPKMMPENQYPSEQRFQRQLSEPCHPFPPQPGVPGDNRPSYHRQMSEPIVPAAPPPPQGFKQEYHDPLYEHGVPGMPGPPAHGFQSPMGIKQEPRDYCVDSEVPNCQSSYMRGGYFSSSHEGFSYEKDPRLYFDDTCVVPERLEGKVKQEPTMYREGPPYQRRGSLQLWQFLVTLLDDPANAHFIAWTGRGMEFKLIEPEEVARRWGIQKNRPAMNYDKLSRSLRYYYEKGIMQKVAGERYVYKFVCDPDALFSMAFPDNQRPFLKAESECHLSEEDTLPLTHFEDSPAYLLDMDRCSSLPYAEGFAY
Sequence,binding signal (FLI1),binding signal (ELK1),binding signal (GABPA),binding signal (ERG),binding signal (ELF1),binding signal (SPI1),binding signal (SPIB),binding signal (FEV),binding signal (ETV5),binding signal (HSF1),binding signal (ELF4),binding signal (ELF3),binding signal (ETV1),binding signal (EHF),binding signal (ELK3)
AATGGA,"1.01 fold enrichment (6-mer frequency, TF over GST control)","1.01 fold enrichment (6-mer frequency, TF over GST control)","1.01 fold enrichment (6-mer frequency, TF over GST control)","1.06 fold enrichment (6-mer frequency, TF over GST control)","1.03 fold enrichment (6-mer frequency, TF over GST control)","1.06 fold enrichment (6-mer frequency, TF over GST control)","1.06 fold enrichment (6-mer frequency, TF over GST control)","1.09 fold enrichment (6-mer frequency, TF over GST control)","1.05 fold enrichment (6-mer frequency, TF over GST control)","1.12 fold enrichment (6-mer frequency, TF over GST control)","1.08 fold enrichment (6-mer frequency, TF over GST control)","1.05 fold enrichment (6-mer frequency, TF over GST control)","1.07 fold enrichment (6-mer frequency, TF over GST control)",,
AGCATC,"1.03 fold enrichment (6-mer frequency, TF over GST control)","1.12 fold enrichment (6-mer frequency, TF over GST control)","1.03 fold enrichment (6-mer frequency, TF over GST control)","1.04 fold enrichment (6-mer frequency, TF over GST control)","1.02 fold enrichment (6-mer frequency, TF over GST control)",,"1.02 fold enrichment (6-mer frequency, TF over GST control)","1.07 fold enrichment (6-mer frequency, TF over GST control)","1.03 fold enrichment (6-mer frequency, TF over GST control)","1.02 fold enrichment (6-mer frequency, TF over GST control)","1.02 fold enrichment (6-mer frequency, TF over GST control)",,"1.08 fold enrichment (6-mer frequency, TF over GST control)","1.02 fold enrichment (6-mer frequency, TF over GST control)","1.1 fold enrichment (6-mer frequency, TF over GST control)"
